# About 410 targets per protein were measured; listed, in parts, are those with the strongest signals and a random draw of the rest.
# B1: SP16663B-bot-321-25-321 (Bacteroides ovatus) (protein)
# chain: DDDDEVTMNSKFYLSTKVFPVDSYEASLSVILKDNSVVVNELQPNYRFVACATERLSKDVKITADSDDNLVSAYNKANDTEYNILPAENYSFTNKTVTIENGESVSGDSIKIELLNVGSLTTEGGYLLPVTISSIEGNNLDALSSNRGVVYLKIQNIHVNVESGQPAEGTLIADRSGWTVKVAPTTRGDAKNLIDGTNSDVARDGGAEYWLTVDIGKVQTLTGIRNKCYASSYSPTAVEVFTSSDGAKWKSIGAVTISKSGTQYIKFSKAVETRYLKYYVKQGPNTVSLTEFDLYAK
# B2: NKp30 (Homo sapiens), O14931 (protein)
# chain: MAWMLLLILIMVHPGSCALWVSQPPEIRTLEGSSAFLPCSFNASQGRLAIGSVTWFRDEVVPGKEVRNGTPERFGRLAPLASSRFLHDHQAELHIRDVRGHDASIYVCRVEVLGLGVGTGNGTRLVVRKEHPQLGAGTHADPEAPEAEGAPSVFLFPPKPKDTLMISRTPEVTCVVVDVSHEDPEVKFNWYVDGVEVHNAKTPREEQYNSTYRVVSVLTVLHQDWLNGKEYKCKVSNKALPAPIEKTISKAKGQPREPQVYTLPPSRDELTKNQVSLTCLVKGFYPSDIAVEWESNGQPENNYKTTPPVLDSDGSFFLYSKLTVDKSRWQQGNVFSCSVMHEALHNHYTQKSLSLSPGK
# Key:
# Assay in all cases: glycan array binding signal (z-score within array); higher = stronger binding
# Conditions in all cases: glycan notation: IUPAC condensed, linker removed
# [1] = biological target: Neu5Ac(a2-3)Gal(b1-3)GalNAc(b1-4)[Neu5Ac(a2-8)Neu5Ac(a2-3)]Gal(b1-4)Glc
# Outline: (§1)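 Negative Z-scores can be read as non-binding. The Z-score is calculated within each array and then averaged across arrays of one protein sequence at different concentrations or buffers and across linkers. Arrays, 3228 in all, were curated from the Consortium for Functional Glycomics database and kept only where the protein sequence was available.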
# [2] = biological target: Neu5Ac(a2-3)Gal(b1-4)GlcNAc(b1-2)[Neu5Ac(a2-3)Gal(b1-4)GlcNAc(b1-4)]Man(a1-3)[GlcNAc(b1-4)][Neu5Ac(a2-3)Gal(b1-4)GlcNAc(b1-4)Man(a1-6)]Man(b1-4)GlcNAc(b1-4)GlcNAc
# Outline: as §1
# [3] = biological target: Neu5Ac(a2-3)Gal(b1-4)[Fuc(a1-3)]GlcNAc
# Outline: as §1
# [4] = biological target: Neu5Ac(a2-3)Gal(b1-4)[Fuc(a1-3)]GlcNAc6S
# Outline: as §1
# [5] = biological target: Neu5Ac(a2-6)Gal(b1-4)GlcNAc(b1-2)Man(a1-3)[Neu5Ac(a2-6)Gal(b1-4)GlcNAc(b1-2)Man(a1-6)]Man(b1-4)GlcNAc(b1-4)[Fuc(a1-6)]GlcNAc
# Outline: as §1
# [6] = biological target: Neu5Ac(a2-6)Gal(b1-4)GlcNAc(b1-2)Man(a1-6)[Gal(b1-4)GlcNAc(b1-2)Man(a1-3)]Man(b1-4)GlcNAc(b1-4)GlcNAc
# Outline: as §1
# [7] = biological target: Neu5Ac(a2-6)Gal(b1-4)GlcNAc(b1-3)Gal(b1-4)GlcNAc(b1-3)GalNAc
# Outline: as §1
# [8] = biological target: Neu5Ac(a2-8)Neu5Ac(a2-3)Gal(b1-3)GalNAc(b1-4)[Neu5Ac(a2-3)]Gal(b1-4)Glc
# Outline: as §1
# [9] = biological target: Neu5Ac(a2-8)Neu5Ac(a2-3)[Gal(b1-3)GalNAc(b1-4)]Gal(b1-4)Glc
# Outline: as §1
# Neu5Ac(b2-6)GalNAc = biological target: Neu5Ac(b2-6)GalNAc
# Outline: as §1
# [10] = biological target: Neu5Ac9Ac(a2-3)Gal(b1-3)GlcNAc
# Outline: as §1
# [11] = biological target: Neu5Gc(a2-3)Gal(b1-4)GlcNAc(b1-3)Gal(b1-4)GlcNAc(b1-2)Man(a1-3)[Neu5Gc(a2-3)Gal(b1-4)GlcNAc(b1-3)Gal(b1-4)GlcNAc(b1-2)Man(a1-6)]Man(b1-4)GlcNAc(b1-4)GlcNAc
# Outline: as §1
# [12] = biological target: Neu5Gc(a2-6)Gal(b1-4)GlcNAc
# Outline: as §1
# Fuc(a1-2)Gal(b1-4)Glc = biological target: Fuc(a1-2)Gal(b1-4)Glc
# Outline: as §1
# [13] = biological target: Fuc(a1-2)Gal(b1-4)[Fuc(a1-3)]GlcNAc
# Outline: as §1
# Fuc(a1-2)[Gal(a1-3)]Gal = biological target: Fuc(a1-2)[Gal(a1-3)]Gal
# Outline: as §1
# [14] = biological target: Fuc(a1-2)[GalNAc(a1-3)]Gal(b1-4)[Fuc(a1-3)]GlcNAc
# Outline: as §1
# [15] = biological target: Fuc(a1-2)[GalNAc(a1-4)]Gal(b1-4)GlcNAc
# Outline: as §1
# Fuc(a1-3)GlcNAc = biological target: Fuc(a1-3)GlcNAc
# Outline: as §1
# Gal(a1-2)Gal = biological target: Gal(a1-2)Gal
# Outline: as §1
# Gal(a1-3)Gal = biological target: Gal(a1-3)Gal
# Outline: as §1
# Gal(a1-3)Gal(b1-4)Glc = biological target: Gal(a1-3)Gal(b1-4)Glc
# Outline: as §1
# Gal(a1-6)Glc = biological target: Gal(a1-6)Glc
# Outline: as §1
# [16] = biological target: Gal(b1-3)GalNAc(b1-4)[Neu5Ac(a2-3)]Gal(b1-4)Glc
# Outline: as §1
# [17] = biological target: Gal(b1-3)[Neu5Ac(b2-6)]GalNAc
# Outline: as §1
# [18] = biological target: Gal(b1-4)GalNAc(a1-3)[Fuc(a1-2)]Gal(b1-4)GlcNAc
# Outline: as §1
# [19] = biological target: Gal(b1-4)GlcNAc(b1-3)Gal(b1-4)GlcNAc(b1-3)Gal(b1-4)GlcNAc
# Outline: as §1
# [20] = biological target: Gal(b1-4)GlcNAc(b1-3)[Gal(b1-4)GlcNAc(b1-6)]Gal(b1-4)GlcNAc
# Outline: as §1
# Gal3S(b1-3)GalNAc = biological target: Gal3S(b1-3)GalNAc
# Outline: as §1
# Gal3S(b1-4)Glc = biological target: Gal3S(b1-4)Glc
# Outline: as §1
# Gal3S(b1-4)GlcNAc6S = biological target: Gal3S(b1-4)GlcNAc6S
# Outline: as §1
# GalNAc(b1-3)GalNAc = biological target: GalNAc(b1-3)GalNAc
# Outline: as §1
# Glc(a1-4)Glc = biological target: Glc(a1-4)Glc
# Outline: as §1
# GlcNAc(b1-3)Man = biological target: GlcNAc(b1-3)Man
# Outline: as §1
# GlcNAc(b1-4)GlcNAc = biological target: GlcNAc(b1-4)GlcNAc
# Outline: as §1
# Kdn(a2-3)Gal(b1-4)GlcNAc = biological target: Kdn(a2-3)Gal(b1-4)GlcNAc
# Outline: as §1
# [21] = biological target: Man(a1-2)Man(a1-6)[Man(a1-3)]Man(a1-6)[Man(a1-2)Man(a1-2)Man(a1-3)]Man
# Outline: as §1
# [22] = biological target: Man(a1-2)Man(a1-6)[Man(a1-3)]Man(a1-6)[Man(a1-2)Man(a1-2)Man(a1-3)]Man(b1-4)GlcNAc(b1-4)GlcNAc
# Outline: as §1
# [23] = biological target: Neu5Ac(a2-3)Gal(b1-4)[Fuc(a1-3)]GlcNAc(b1-3)Gal(b1-4)[Fuc(a1-3)]GlcNAc(b1-3)Gal(b1-4)[Fuc(a1-3)]GlcNAc
# Outline: as §1
# [24] = biological target: Neu5Ac(a2-6)Gal(b1-4)GlcNAc(b1-3)Gal(b1-4)[Fuc(a1-3)]GlcNAc(b1-3)Gal(b1-4)[Fuc(a1-3)]GlcNAc
# Outline: as §1
# [25] = biological target: Neu5Ac(a2-8)Neu5Ac(a2-8)Neu5Ac(a2-3)[GalNAc(b1-4)]Gal(b1-4)Glc
# Outline: as §1
# [26] = biological target: Neu5Ac9Ac(a2-6)Gal(b1-4)GlcNAc
# Outline: as §1
binder,measurement,setting,value
B1,glycan array binding signal (z-score),[1],0.469
same,glycan array binding signal (z-score),[2],-0.146
same,glycan array binding signal (z-score),[3],-0.258
same,glycan array binding signal (z-score),[4],-0.406
same,glycan array binding signal (z-score),[5],0.583
same,glycan array binding signal (z-score),[6],-0.492
same,glycan array binding signal (z-score),[7],-0.34
same,glycan array binding signal (z-score),[8],-0.244
same,glycan array binding signal (z-score),[9],0.154
same,glycan array binding signal (z-score),Neu5Ac(b2-6)GalNAc,-0.878
same,glycan array binding signal (z-score),[10],0.033
same,glycan array binding signal (z-score),[11],-0.142
same,glycan array binding signal (z-score),[12],0.696
B2,glycan array binding signal (z-score),Fuc(a1-2)Gal(b1-4)Glc,-0.091
same,glycan array binding signal (z-score),[13],0.195
same,glycan array binding signal (z-score),Fuc(a1-2)[Gal(a1-3)]Gal,0.375
same,glycan array binding signal (z-score),[14],0.416
same,glycan array binding signal (z-score),[15],-0.379
same,glycan array binding signal (z-score),Fuc(a1-3)GlcNAc,13.9
same,glycan array binding signal (z-score),Gal(a1-2)Gal,1.41
same,glycan array binding signal (z-score),Gal(a1-3)Gal,1.89
same,glycan array binding signal (z-score),Gal(a1-3)Gal(b1-4)Glc,2.48
same,glycan array binding signal (z-score),Gal(a1-6)Glc,6.49
same,glycan array binding signal (z-score),[16],-0.671
same,glycan array binding signal (z-score),[17],-0.317
same,glycan array binding signal (z-score),[18],0.071
same,glycan array binding signal (z-score),[19],-0.44
same,glycan array binding signal (z-score),[20],0.041
same,glycan array binding signal (z-score),Gal3S(b1-3)GalNAc,-0.265
same,glycan array binding signal (z-score),Gal3S(b1-4)Glc,-0.02
same,glycan array binding signal (z-score),Gal3S(b1-4)GlcNAc6S,-0.253
same,glycan array binding signal (z-score),GalNAc(b1-3)GalNAc,1.68
same,glycan array binding signal (z-score),Glc(a1-4)Glc,0.053
same,glycan array binding signal (z-score),GlcNAc(b1-3)Man,-0.416
same,glycan array binding signal (z-score),GlcNAc(b1-4)GlcNAc,0.115
same,glycan array binding signal (z-score),Kdn(a2-3)Gal(b1-4)GlcNAc,-0.251
same,glycan array binding signal (z-score),[21],-0.314
same,glycan array binding signal (z-score),[22],-0.41
same,glycan array binding signal (z-score),[23],-0.204
same,glycan array binding signal (z-score),[24],-0.38
same,glycan array binding signal (z-score),[25],-0.221
same,glycan array binding signal (z-score),[26],0.048

# Reference: the supplement of paper PMC8728848
